According to PubChem BioAssay (NCATS):
Records with an inconclusive call do not appear. Calls of active or inactive are those of the source. Calls come from the whole dose curve; as a rule, active = well fitted curve in the direction sought with a large enough effect; inconclusive = small, poorly fitted or top-dose-only effect, or another doubt; inactive = no such curve, though single readings can be large; an effect the other way counts as inactive or inconclusive.

What was measured:
[1] = KB-3-1 Cancer Cell Toxicity qHTS against the NCATS CANVASS Library (AID 1347366); note: series mostly up to about 46 µM; nearly all actives have a fitted effect of over 75% in size
Method in brief: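 Seed KB-3-1 cells at 500/well in DMEM with 10% FBS, add compounds, incubate 72 hr at 37C and 5% CO2, then add CellTiter-Glo and read luminescence after 10 minutes.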

[2] = qHTS for ATAD5 Agonist screened against the NCATS CANVASS Library (AID 1347367);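 note: luciferase reporter driven by ATAD5 which rises upon DNA damage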
Method in brief: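 Step one plated reporter cells and let them acclimate 5hr. Step two pinned compounds with MMS as positive and 0.46% DMSO as negative control. After 16hr incubation, fluorescence viability then luminescence were read.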

[3] = G06 Cancer Cell Toxicity qHTS against the NCATS CANVASS Library (AID 1347368); note: series mostly up to about 46 µM; nearly all actives have a fitted effect of over 60% in size
Method in brief: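 G06 dog glioma cells, 500 per well, exposed 72 hr at 37C, 5% CO2 to compounds in an 11-point series. Cytotoxicity read as ATP content by CellTiterGlo luminescence.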

[4] = MCF7 Cancer Cell Toxicity qHTS against the NCATS CANVASS Library (AID 1347369); details: outcome: dose series up to 46 µM
Method in brief: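 Cytotoxicity is measured by ATP content: MCF7 cells at 500 per well receive an 11-point compound series and, after 72 hr at 37C, are lysed with CellTiterGlo for luminescence.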

[5] = qHTS for ATAD5 Antagonist screened against the NCATS CANVASS Library (AID 1347370);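 note: HEK293T cells carrying an ATAD5 luciferase reporter co-treated with 10 µM 5-fluorouridine; series mostly up to about 46 µM; nearly all actives have a fitted effect of over 65% in size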
Method in brief: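 HEK293T cells with stably integrated ATAD5-luciferase reporter, 2000/well, 5 h attachment; compounds plus 10 µM 5-fluorouridine, 16 h at 37 °C. Luciferase luminescence read, with CellTiter-Fluor viability read first.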

[6] = J3T Cancer Cell Toxicity qHTS against the NCATS CANVASS Library (AID 1347371); details: outcome: dose series up to 46.1 µM
Method in brief: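 J3T dog glioma cells, 500 per well, treated 72 h at 37C with compounds (11-point qHTS); viability from ATP content by CellTiterGlo luminescence; bortezomib titration as control.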

[7] = target: Nuclear receptor subfamily 1 group I member 3 (Homo sapiens) (UniProt Q14994); experiment: qHTS for Constitutive Androstane Receptor (CAR) Antagonist screened against the NCATS CANVASS Library (AID 1347372);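 note: cells stimulated with 50 nM CITCO agonist so inhibition reflects antagonism; series mostly up to about 46 µM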
Nuclear receptor subfamily 1 group I member 3 (Homo sapiens), sequence (Q14994 whole entry, looked up): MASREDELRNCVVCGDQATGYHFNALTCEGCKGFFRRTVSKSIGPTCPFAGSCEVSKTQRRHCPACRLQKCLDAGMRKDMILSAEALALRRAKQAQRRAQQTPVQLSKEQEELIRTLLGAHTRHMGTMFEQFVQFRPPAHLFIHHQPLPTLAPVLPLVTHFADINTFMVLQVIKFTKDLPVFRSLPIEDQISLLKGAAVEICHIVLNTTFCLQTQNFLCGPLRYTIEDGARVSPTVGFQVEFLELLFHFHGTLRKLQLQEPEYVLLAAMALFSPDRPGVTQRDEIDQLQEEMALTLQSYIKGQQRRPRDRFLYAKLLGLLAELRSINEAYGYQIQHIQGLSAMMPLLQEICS
Method in brief: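 HepG2 cells stably carrying hCAR and a CYP2B6-2.2kb luciferase reporter were exposed to compounds plus 50 nM CITCO for 24hr at 37C. CAR activity was read by ONE-Glo luminescence, with viability measured first by CellTiter-Fluor.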

[8] = target: Nuclear receptor subfamily 1 group I member 3 (Homo sapiens) (UniProt Q14994); experiment: qHTS for Constitutive Androstane Receptor (CAR) Agonist screened against the NCATS CANVASS Library (AID 1347373);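 note: every well also contained 1.5 µM PK11195 alongside the test compound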
Method in brief: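 HepG2 cells stably carrying hCAR and a CYP2B6-2.2kb luciferase reporter, treated 24hr at 37C with compounds plus 1.5uM PK11195; activation by ONE-Glo luminescence, viability by CellTiter-Fluor.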

[9] = qHTS for Hypoxia signaling pathway (HIF-1) antagonists against the NCATS CANVASS Library (AID 1347374);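 note: HRE-bla ME-180 cells stimulated with cobalt chloride to stabilize HIF-1alpha; series mostly up to about 38 µM; nearly all actives have a fitted effect of over 60% in size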
Method in brief: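 HRE-bla ME-180 cells in medium with 0.5% dialyzed FBS received compounds (11-point series) plus CoCl2 (60 uM addition stock) for 17 hrs at 37C. Beta-lactamase activity read with CCF4 (405 nm ex, 460/530 nm em); CellTiter-Glo viability measured in same wells.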

[10] = qHTS for Hypoxia signaling pathway (HIF-1) agonists against the NCATS CANVASS Library (AID 1347375)
Method in brief: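 HRE-bla ME-180 cells (0.5% dialyzed FBS) were pre-incubated 5 hrs at 37C, then exposed to compounds in an 11-point series for 17 hrs. Read-out was CCF4-AM beta-lactamase FRET (460/530 nm emissions), with CellTiter-Glo viability in the same wells.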

[11] = 10-beta competent E. coli microbial cell viability qHTS against the NCATS CANVASS Library (AID 1347376); note: series mostly up to about 46 µM
Method in brief: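 10-beta competent E. coli (0.2 OD) were exposed overnight at 37C to compounds in an 11-point series. Viability was read as ATP-dependent BacTiter-Glo luminescence after 20 min at room temperature.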

[12] = DH5-alpha competent E. coli microbial cell viability qHTS against the NCATS CANVASS Library (AID 1347377)
Method in brief: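 DH5-alpha E. coli suspension was exposed to an 11-point compound series overnight at 37 °C. Viable cells quantified by ATP luminescence (BacTiter-Glo) after 20 min at room temperature.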

[13] = qHTS for H2AX Agonists against the NCATS CANVASS Library (AID 1347378);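 note: phospho-H2AX S139 level in CHO-K1 lysates by TR-FRET emission ratio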
Method in brief: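 Following overnight seeding, CHO-K1 cells are incubated with a concentration series of compound for 3 hr at 37C (final DMSO 0.76%). Cells are then lysed, detection antibodies added, and emission ratio 665/620 nm recorded after 24 hr at room temperature.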

[14] = qHTS for Inflammasome Signaling Inhibitors: IL-1-beta AlphaLISA screen against the NCATS CANVASS Library (AID 1347379); details: outcome: dose series up to 57.5 µM;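 note: human THP-1 cells primed with LPS then triggered with ATP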
Method in brief: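 THP-1 cells pretreated 1 hr with compound (up to 57.5 uM final), then stimulated with LPS (250 ng/mL final) and ATP (1.25 mM final). Secreted IL-1B measured by AlphaLISA after 16 hr; glyburide as positive control.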

[15] = Inflammasome Signaling qHTS Counterscreen: IL-1-beta AlphaLISA counterscreen against the NCATS CANVASS Library (AID 1347381);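 note: cell-free check with purified IL-1β in medium and no THP-1 cells; series mostly up to about 57 µM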
Method in brief: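 Cell-free interference check: compounds added to medium spiked with 4 pg purified IL-1β. Anti-IL-1β acceptor beads (6 ug/mL) with 0.6 nM biotinylated antibody added for 1 h at RT, then streptavidin donor beads (24 ug/mL) for 30 min in the dark. AlphaLISA read at 680/615 nm.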

[16] = Cytotoxicity qHTS for assessment of Hepg2 cells membrane integrity screened against the NCATS CANVASS Library (AID 1347387)
Method in brief: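 HepG2 cells (2000/well) attached overnight, then exposed 5 hr at 37C to compounds in an 11-point series (0.59 nM - 46 uM final). LDH release from damaged membranes read fluorometrically (CytoTox-ONE; 560/590 nm) after 10 min at room temperature.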

[17] = qHTS for Activators of p53 Stress Response Pathway screened against the NCATS CANVASS Library (AID 1347388)
Method in brief: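 p53RE-bla HCT-116 cells (4000/well) were plated 5 h at 37C, exposed to compounds for 16 h at 37C over an 11-point concentration series, then loaded with CCF4 for 2 h at room temperature; 460/530 nm emission ratio read.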

[18] = qHTS assay for small molecule disruptors of mitochondrial membrane potential screened against the NCATS CANVASS Library (AID 1347389); note: series mostly up to about 46 µM; nearly all actives have a fitted effect of over 60% in size
Method in brief: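 HepG2 cells (2,000/well) plated overnight, then exposed to compounds in 11-point qHTS series for 1 h at 37C before 30 min Mito-MPS dye; depolarization read as fall in red aggregate (590 nm) to green monomer (535 nm) fluorescence.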

[19] = Secretion counterscreen for inhibitors of the SERCaMP assay screened against the NCATS CANVASS Library (AID 1347390);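 note: light from luciferase secreted into medium read as a measure of general secretion; series mostly up to about 77 µM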
Method in brief: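 Counterscreen identifying compounds that disrupt secretion, using SH-SY5Y cells with a constitutively secreted Gaussia luciferase reporter. A 20 h compound exposure (top 77 uM) precedes luminescent detection with coelenterazine.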

[20] = qHTS for Antimalaria activity screened against the NCATS CANVASS Library (AID 1347380);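 note: Plasmodium falciparum strain Dd2 asexual parasites grown in red blood cells; series mostly up to about 29 µM; nearly all actives have a fitted effect of over 40% in size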
Method in brief: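 Red blood cells infected with P. falciparum Dd2 (2.5% hematocrit final, 0.3% parasitemia) were exposed to compounds in an 11-point qHTS series for 72 hr at 37C under 5% O2 and 5% CO2. Lysis buffer with SYBR Green was then added for 18 hr, and fluorescence was read at 485/535 nm.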

Measured: outcome

C/C=C/C=C/C(CC(=O)O)Nc1ccc(C=O)cc1 (stereo not given)
not listed: [20]
inactive: all other assays above

CC1=C2C(=O)O[C@@H](c3ccoc3)[C@]2(C)CCC1
not listed: [8] | [9] | [10] | [18]
inactive: all other assays above
